Laboratory results as given in PubChem BioAssay AID1159580 (chemical genetic matrix, 2015).
Hit rate of the full screen: of about 5,500 compounds, about 2,000 (36%) were called active. Inconclusive results (about 18%) are left out. Rule as the data show it: active = normalized growth mostly below about 0.91 (no sharp cut-off); inconclusive = no clear call, values can overlap the other calls; inactive = mostly above about 0.92. This is one part of the list.

Test: chemical genetic growth profiling, strain panel (AID 1159580);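 also: tested at 20 µM; growth read once vehicle control cultures reached saturation at 30 °C; 1 = growth at the plate median or of vehicle wells; lower values mean less growth of the strain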
Conditions: S. cerevisiae deletion strains, growth OD

Measured: normalized growth

CN(C)CCc1c[nH]c2ccc(C[C@H]3COC(=O)N3)cc12
inactive: locus YAL021C, strain ccr4, hits give low values 1.02 | locus YAL026C, strain drs2, hits give low values 1.01 | locus YAL030W, strain snc1, hits give low values 1.01 | locus YBL061C, strain skt5, hits give low values 1.01 | locus YBR009C, strain hhf1, hits give low values 1.01 | locus YBR023C, strain chs3, hits give low values 1.01 | locus YBR171W, strain sec66, hits give low values 1.02 | locus YBR231C, strain swc5, hits give low values 0.993 | locus YBR279W, strain paf1, hits give low values 1.01 | locus YCL011C, strain gbp2, hits give low values 1.01 | locus YCL016C, strain dcc1, hits give low values 1 | locus YCL061C, strain MRC1, hits give low values 1.01 | locus YCL069W, strain vba3, hits give low values 1.01 | locus YCR088W, strain abp1, hits give low values 1.01 | locus YDL005C, strain med2, hits give low values 1.01 | locus YDL040C, strain nat1, hits give low values 1.01 | locus YDR001C, strain nth1, hits give low values 1.01 | locus YDR069C, strain doa4, hits give low values 1.02 | locus YDR137W, strain rgp1, hits give low values 0.993 | locus YDR159W, strain sac3, hits give low values 1.04 | locus YDR195W, strain ref2 0.978 | locus YDR297W, strain sur2, hits give low values 1.01 | locus YDR334W, strain swr1, hits give low values 1.02 | locus YDR335W, strain msn5, hits give low values 1.01 | locus YDR392W, strain spt3, hits give low values 1.03 | locus YEL003W, strain gim4, hits give low values 1 | locus YEL037C, strain rad23, hits give low values 1.01 | locus YEL061C, strain CIN8 (second series), hits give low values 1.01 | locus YER015W, strain faa2, hits give low values 1.01 | locus YER016W, strain bim1, hits give low values 1.01 | locus YER111C, strain swi4, hits give low values 1.02 | locus YER155C, strain BEM2 (second series), hits give low values 1.06 | locus YFR010W, strain ubp6, hits give low values 1.02 | locus YGL167C, strain pmr1, hits give low values 1.01 | locus YGL173C, strain kem1, hits give low values 1 | locus YGL227W, strain vid30, hits give low values 1.01 | locus YGL240W, strain doc1, hits give low values 1.01 | locus YGL253W, strain hxk2, hits give low values 0.998 | locus YHR013C, strain ard1, hits give low values 1 | locus YHR027C, strain rpn1, hits give low values 1.01 | locus YHR030C, strain SLT2, hits give low values 1.02 | locus YHR079C, strain IRE1, hits give low values 0.986 | locus YHR142W, strain chs7, hits give low values 0.992 | locus YJL092W, strain hpr5, hits give low values 1.01 | locus YJL095W, strain BCK1 (second series), hits give low values 1.01 | locus YJL095W, strain BCK1, hits give low values 1 | locus YJL115W, strain asf1, hits give low values 1.01 | locus YJL129C, strain trk1, hits give low values 0.988 | locus YJL154C, strain vps35, hits give low values 1.01 | locus YJL164C, strain tpk1, hits give low values 1.02 | locus YJL166W, strain qcr8, hits give low values 1.01 | locus YJR066W, strain TOR1, hits give low values 0.966 | locus YKL160W, strain elf1, hits give low values 1 | locus YKR026C, strain gcn3, hits give low values 0.992 | locus YKR091W, strain srl3, hits give low values 0.997 | locus YLL001W, strain dnm1, hits give low values 1.01 | locus YLL026W, hits give low values 1.01 | locus YLL041C, strain sdh2, hits give low values 1.01 | locus YLR027C, strain aat2, hits give low values 1.01 | locus YLR113W, strain HOG1, hits give low values 0.972 | locus YLR221C, strain rsa3, hits give low values 1.02 | locus YLR258W, strain gsy2, hits give low values 1.01 | locus YLR262C, strain YPT6 (second series), hits give low values 1.01 | locus YLR320W, strain mms22, hits give low values 1.01 | locus YLR342W, strain FKS1, hits give low values 1.01 | locus YLR357W, strain rsc2, hits give low values 0.973 | locus YLR370C, strain arc18, hits give low values 1.01 | locus YLR384C, strain iki3, hits give low values 1 | locus YML120C, strain ndi1, hits give low values 1.02 | locus YMR058W, strain fet3, hits give low values 1.01 | locus YMR125W, strain sto1, hits give low values 1.01 | locus YMR129W, hits give low values 1.01 | locus YMR205C, strain PFK2, hits give low values 0.998 | locus YMR231W, strain pep5, hits give low values 1 | locus YNL071W, strain lat1, hits give low values 1.01 | locus YNL183C, strain NPR1, hits give low values 0.978 | locus YNL209W, strain ssb2, hits give low values 1.01 | locus YNL248C, strain rpa49, hits give low values 1 | locus YNL322C, strain KRE1 (second series), hits give low values 1.01 | locus YNR049C, strain mso1, hits give low values 1.01 | locus YOR001W, strain rrp6, hits give low values 0.998 | locus YOR070C, strain gyp1, hits give low values 1.01 | locus YOR080W, strain dia2, hits give low values 1 | locus YOR083W, strain WHI5, hits give low values 1 | locus YOR106W, strain vam3, hits give low values 1 | locus YOR231W, strain MKK1, hits give low values 0.999 | locus YOR265W, strain rbl2, hits give low values 1.01 | locus YOR270C, strain vph1, hits give low values 0.991 | locus YOR290C, strain snf2, hits give low values 1.01 | locus YPL051W, strain arl3, hits give low values 1.01 | locus YPL078C, strain atp4, hits give low values 1 | locus YPL106C, strain sse1, hits give low values 1.04 | locus YPL240C, strain hsp82, hits give low values 1.01 | locus YPL256C, strain CLN2, hits give low values 1.02
